Experimental data from the supplement of paper PMC11732987, “Enantioselective OTUD7B fragment discovery through chemoproteomics screening and high-throughput optimisation” (Communications Chemistry, 2025).

How the values were obtained:
Assay in all cases: log2 ratio of Biotin-Ahx-Ub-VS probe labelling (fragment/DMSO); higher = less target engagement (more negative = stronger competition), active = hit call of the paper (q ≤ 0.05, log2 ratio ≤ -1)
Details in all cases: compound concentration: 200 uM; treatment time: 3 h
USP34 = USP34 (UniProt Q70CQ2)
In short: (§1)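 Using Biotin-Ahx-Ub-VS at 0.5 µM final for 1 h, DUBs were labelled in HEK293T lysate (495 µg per sample) that had first been treated in triplicate with fragment at 200 µM or vehicle for 3 h. NeutrAvidin enrichment, LysC and trypsin digestion and diaPASEF LC-MS/MS followed. Spectronaut label-free quantities were global-median-normalised. Values are average log2 fragment/vehicle ratios by unpaired t-test, using proteins with ≥2 unique peptides.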

USP36 = target: T1, USP36 (UniProt Q9P275)
T1 sequence (whole entry): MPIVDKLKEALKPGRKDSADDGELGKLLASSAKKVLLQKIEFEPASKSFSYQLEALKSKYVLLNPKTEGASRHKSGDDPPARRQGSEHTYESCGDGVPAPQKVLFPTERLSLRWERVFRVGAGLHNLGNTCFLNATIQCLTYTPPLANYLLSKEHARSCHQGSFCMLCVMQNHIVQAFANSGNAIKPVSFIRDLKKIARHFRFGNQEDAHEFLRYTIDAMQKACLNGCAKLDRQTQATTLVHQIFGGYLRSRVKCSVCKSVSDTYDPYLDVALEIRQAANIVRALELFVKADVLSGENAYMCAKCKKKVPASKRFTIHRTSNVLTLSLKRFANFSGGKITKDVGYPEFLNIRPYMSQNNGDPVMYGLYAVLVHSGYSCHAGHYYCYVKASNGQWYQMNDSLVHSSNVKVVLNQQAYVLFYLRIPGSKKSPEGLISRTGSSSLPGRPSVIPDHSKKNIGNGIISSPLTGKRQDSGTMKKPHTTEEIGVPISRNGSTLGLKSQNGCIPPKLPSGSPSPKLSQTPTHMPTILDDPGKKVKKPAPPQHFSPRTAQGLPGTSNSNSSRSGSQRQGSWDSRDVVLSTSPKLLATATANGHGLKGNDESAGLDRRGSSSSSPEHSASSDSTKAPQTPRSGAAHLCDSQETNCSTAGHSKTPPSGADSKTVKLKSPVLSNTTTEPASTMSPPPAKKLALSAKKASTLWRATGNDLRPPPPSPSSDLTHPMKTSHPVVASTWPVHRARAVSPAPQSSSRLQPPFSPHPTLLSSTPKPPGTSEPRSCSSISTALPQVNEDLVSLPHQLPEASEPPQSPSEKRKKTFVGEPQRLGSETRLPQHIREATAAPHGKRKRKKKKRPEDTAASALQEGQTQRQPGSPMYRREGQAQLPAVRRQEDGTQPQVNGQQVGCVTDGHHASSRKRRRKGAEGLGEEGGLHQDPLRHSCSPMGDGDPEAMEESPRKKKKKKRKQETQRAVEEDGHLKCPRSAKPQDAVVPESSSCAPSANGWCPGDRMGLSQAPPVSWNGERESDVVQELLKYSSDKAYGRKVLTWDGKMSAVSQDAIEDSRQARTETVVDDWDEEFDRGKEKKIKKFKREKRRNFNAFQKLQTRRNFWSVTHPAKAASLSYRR
In short: as §1

USP38 = target: T2, USP38 (UniProt Q8NB14)
T2 sequence (whole entry): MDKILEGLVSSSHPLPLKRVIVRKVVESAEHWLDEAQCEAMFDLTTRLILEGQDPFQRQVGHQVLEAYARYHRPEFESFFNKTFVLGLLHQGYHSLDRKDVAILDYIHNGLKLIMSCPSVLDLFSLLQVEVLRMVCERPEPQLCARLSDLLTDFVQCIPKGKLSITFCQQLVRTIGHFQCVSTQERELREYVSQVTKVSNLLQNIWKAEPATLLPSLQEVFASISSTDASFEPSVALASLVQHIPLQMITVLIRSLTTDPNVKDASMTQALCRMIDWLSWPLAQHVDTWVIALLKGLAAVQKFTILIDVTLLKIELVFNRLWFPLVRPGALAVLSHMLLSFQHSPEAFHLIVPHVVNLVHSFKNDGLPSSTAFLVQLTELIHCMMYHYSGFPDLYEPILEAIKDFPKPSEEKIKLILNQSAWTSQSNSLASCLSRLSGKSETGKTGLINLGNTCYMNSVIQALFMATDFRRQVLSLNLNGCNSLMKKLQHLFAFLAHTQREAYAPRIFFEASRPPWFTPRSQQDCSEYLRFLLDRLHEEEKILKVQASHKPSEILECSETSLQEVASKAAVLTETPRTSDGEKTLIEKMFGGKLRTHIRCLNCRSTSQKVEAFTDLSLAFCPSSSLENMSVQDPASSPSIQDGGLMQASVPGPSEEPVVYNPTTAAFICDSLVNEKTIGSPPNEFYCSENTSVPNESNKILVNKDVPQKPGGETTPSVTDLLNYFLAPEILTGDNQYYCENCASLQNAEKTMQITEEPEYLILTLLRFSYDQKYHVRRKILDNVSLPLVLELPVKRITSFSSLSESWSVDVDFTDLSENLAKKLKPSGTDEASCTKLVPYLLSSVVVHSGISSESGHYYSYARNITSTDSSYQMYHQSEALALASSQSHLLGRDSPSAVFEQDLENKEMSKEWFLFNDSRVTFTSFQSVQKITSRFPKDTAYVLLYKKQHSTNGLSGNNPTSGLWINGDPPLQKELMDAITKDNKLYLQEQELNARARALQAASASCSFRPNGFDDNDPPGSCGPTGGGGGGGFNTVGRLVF
In short: as §1

USP39 = target: T3, USP39 (UniProt Q53GS9)
T3 sequence (whole entry): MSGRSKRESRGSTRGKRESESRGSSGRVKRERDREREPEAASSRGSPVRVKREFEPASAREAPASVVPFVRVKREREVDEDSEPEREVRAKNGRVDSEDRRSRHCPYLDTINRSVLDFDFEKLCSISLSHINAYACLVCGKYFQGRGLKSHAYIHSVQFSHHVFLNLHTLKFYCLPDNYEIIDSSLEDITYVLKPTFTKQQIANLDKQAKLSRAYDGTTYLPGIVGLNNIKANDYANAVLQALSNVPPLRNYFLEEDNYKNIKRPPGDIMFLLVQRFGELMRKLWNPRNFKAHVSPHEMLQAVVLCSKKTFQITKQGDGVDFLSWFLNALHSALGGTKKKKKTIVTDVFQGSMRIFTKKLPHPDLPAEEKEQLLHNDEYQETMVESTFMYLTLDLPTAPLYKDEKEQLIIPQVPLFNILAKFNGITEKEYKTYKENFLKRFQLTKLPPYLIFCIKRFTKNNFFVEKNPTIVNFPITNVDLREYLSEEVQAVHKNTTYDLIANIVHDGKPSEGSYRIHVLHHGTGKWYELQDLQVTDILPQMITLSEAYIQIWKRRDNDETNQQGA
In short: as §1

USP4 = target: T4, USP4 (UniProt Q13107)
T4 sequence (whole entry): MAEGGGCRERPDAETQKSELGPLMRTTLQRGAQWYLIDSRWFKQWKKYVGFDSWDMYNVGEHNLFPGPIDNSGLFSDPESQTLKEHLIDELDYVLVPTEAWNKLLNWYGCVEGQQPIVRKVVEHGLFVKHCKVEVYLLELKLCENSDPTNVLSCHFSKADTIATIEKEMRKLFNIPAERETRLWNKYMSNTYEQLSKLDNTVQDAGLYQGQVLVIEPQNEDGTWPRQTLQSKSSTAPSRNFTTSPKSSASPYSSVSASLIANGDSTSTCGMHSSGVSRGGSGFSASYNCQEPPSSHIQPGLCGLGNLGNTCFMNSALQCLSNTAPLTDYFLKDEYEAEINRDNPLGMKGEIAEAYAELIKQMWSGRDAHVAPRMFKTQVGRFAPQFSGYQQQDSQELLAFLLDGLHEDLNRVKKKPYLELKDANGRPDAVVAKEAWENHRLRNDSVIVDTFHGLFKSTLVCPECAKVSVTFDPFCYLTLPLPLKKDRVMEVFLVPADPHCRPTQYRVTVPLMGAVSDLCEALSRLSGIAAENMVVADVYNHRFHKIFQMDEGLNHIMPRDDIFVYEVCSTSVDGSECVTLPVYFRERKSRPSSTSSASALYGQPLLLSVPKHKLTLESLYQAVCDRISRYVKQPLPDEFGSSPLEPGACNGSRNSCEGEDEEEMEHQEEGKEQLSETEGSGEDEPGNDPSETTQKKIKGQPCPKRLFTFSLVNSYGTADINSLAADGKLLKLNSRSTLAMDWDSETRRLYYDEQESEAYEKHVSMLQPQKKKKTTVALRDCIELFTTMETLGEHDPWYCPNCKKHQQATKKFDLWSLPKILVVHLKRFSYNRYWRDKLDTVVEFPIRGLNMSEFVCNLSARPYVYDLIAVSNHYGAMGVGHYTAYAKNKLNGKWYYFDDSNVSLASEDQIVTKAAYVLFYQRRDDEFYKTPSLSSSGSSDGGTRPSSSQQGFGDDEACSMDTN
In short: as §1

Measured: log2 ratio of Biotin-Ahx-Ub-VS probe labelling

Sequence of USP34 (Q70CQ2 whole entry, the tested form may be a part): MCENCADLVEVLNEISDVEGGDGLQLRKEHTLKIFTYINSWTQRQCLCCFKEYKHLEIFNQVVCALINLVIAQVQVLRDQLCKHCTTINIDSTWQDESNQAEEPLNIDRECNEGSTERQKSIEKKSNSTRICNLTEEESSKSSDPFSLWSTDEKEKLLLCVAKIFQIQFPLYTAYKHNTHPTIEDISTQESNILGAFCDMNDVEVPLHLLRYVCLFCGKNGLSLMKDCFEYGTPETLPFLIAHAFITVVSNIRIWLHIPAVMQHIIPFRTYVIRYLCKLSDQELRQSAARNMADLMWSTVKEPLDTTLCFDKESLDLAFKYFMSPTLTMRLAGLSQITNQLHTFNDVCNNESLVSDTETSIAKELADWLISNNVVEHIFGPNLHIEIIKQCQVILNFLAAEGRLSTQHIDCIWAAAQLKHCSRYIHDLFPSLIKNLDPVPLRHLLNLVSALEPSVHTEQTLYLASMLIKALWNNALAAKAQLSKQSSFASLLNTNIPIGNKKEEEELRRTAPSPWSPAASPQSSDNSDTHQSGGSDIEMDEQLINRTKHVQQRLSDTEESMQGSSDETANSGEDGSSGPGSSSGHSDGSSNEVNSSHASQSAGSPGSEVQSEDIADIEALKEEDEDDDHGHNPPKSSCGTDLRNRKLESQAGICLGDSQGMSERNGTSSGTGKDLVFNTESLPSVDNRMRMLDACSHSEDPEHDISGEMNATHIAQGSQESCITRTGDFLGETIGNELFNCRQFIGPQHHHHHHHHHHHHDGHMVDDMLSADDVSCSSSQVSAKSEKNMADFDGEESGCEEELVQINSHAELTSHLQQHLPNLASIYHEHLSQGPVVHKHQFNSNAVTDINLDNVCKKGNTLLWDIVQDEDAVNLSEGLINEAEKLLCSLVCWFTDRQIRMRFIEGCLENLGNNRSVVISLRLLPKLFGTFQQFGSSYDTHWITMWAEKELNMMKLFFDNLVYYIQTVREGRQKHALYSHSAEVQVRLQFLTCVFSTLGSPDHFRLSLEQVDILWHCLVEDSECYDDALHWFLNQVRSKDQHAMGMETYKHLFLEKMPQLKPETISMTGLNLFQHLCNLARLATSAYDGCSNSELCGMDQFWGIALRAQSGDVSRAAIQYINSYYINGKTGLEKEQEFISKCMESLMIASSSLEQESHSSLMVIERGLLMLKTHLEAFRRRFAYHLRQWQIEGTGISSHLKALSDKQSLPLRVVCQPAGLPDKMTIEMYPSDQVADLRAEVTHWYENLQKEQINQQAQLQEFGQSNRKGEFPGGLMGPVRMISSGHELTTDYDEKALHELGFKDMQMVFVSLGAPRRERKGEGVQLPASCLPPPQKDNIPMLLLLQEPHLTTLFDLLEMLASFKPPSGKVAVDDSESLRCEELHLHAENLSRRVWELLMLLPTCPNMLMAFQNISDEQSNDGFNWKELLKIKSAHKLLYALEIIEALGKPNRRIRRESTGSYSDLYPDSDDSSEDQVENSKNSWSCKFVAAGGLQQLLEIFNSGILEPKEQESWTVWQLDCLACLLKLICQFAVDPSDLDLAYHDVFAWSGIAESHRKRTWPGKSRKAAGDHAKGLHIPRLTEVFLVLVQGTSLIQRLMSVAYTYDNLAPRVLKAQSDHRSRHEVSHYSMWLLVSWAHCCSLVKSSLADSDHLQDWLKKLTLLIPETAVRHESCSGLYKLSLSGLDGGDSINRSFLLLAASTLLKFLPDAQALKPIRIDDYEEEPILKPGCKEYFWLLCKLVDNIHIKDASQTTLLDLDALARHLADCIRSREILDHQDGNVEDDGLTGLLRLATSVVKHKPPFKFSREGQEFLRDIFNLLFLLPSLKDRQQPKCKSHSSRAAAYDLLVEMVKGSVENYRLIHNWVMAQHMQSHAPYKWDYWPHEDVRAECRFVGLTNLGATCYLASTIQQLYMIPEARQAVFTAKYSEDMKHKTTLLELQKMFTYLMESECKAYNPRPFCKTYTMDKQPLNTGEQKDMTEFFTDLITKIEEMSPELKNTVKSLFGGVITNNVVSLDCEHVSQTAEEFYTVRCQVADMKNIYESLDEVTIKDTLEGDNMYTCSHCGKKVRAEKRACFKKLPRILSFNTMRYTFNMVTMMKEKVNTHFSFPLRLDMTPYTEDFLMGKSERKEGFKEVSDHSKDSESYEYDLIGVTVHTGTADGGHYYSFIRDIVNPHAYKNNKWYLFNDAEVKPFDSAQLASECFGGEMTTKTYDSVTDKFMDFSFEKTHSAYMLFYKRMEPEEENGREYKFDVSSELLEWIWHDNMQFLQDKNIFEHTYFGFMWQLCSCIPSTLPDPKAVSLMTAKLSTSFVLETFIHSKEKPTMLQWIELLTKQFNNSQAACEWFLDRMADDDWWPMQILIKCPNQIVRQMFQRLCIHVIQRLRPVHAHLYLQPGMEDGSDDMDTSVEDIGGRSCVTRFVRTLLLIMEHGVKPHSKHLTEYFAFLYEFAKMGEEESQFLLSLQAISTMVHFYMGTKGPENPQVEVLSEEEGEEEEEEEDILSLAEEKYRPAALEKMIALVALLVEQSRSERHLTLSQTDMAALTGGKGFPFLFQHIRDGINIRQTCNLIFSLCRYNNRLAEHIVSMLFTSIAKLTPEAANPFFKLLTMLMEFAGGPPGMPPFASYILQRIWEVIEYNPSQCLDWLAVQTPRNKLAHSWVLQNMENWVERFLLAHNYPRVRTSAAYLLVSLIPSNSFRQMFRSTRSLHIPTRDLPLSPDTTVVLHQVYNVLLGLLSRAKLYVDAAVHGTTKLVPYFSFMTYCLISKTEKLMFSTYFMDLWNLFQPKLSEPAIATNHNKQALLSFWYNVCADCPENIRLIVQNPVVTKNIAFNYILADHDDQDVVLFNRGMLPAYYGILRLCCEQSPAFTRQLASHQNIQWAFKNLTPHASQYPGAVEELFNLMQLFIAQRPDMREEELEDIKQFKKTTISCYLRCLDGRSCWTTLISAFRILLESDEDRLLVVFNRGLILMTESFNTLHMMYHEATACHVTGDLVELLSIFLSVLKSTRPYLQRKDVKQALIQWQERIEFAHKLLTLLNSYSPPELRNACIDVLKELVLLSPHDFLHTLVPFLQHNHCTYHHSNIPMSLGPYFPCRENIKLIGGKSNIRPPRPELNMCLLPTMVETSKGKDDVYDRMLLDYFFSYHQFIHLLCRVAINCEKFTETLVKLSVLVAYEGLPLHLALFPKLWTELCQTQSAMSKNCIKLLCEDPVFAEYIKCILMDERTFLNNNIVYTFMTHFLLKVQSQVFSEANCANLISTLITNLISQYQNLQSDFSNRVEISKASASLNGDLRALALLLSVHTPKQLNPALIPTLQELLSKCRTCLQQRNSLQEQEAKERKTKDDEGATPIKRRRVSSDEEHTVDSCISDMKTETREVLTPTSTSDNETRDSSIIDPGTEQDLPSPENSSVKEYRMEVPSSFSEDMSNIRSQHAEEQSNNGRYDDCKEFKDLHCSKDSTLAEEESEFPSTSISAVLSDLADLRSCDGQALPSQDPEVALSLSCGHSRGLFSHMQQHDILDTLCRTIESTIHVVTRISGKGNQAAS

Cc1noc(N2CCN(C(=O)CCl)CC2)n1.Cl
inactive: USP34 0.028 | USP36 -0.0365 | USP38 -0.0491 | USP39 0.251 | USP4 0.0534
